This passage reports activation, Potency and activity change, negative = inhibition results from PubChem BioAssay (NCATS).

Assay [1] addresses Cellular tumor antigen p53 (Homo sapiens) (UniProt P04637). As to the kind of experiment: Primary qHTS for small molecule compounds that upregulate eGFP-tagged delta133p53alpha (in N-terminal) cells. (AID 2060322). Also: nearly all actives have a fitted effect of over 75% in size. Also: potency is read from the fitted curve at half-maximal effect.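 As to activation: series mostly up to about 56 µM; 0% = DMSO vehicle and 100% = reference activator.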 The note with it: NCI-H358 eGFP-delta133p53alpha fluorescence, 24 h; activation: stronger effect = higher value. The gist of the method: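 NCI-H358 cells pre-induced 24 h with 10 ng/ml doxycycline to express N-terminal eGFP-delta133p53alpha, then dosed 24 h at 37C without doxycycline; fixed, Hoechst-stained, GFP intensity by laser scanning cytometry, normalized to DMSO (0%) and 57.5 uM 5-azacytidine (100%).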
In general terms: In qHTS, concentration-response curves come from the screen itself.

For assay [2], the target named is Aldehyde dehydrogenase, mitochondrial (Homo sapiens) (UniProt P05091). As to the kind of experiment: qHTS for Inhibitors of the Aldehyde Dehydrogenase Family (ALDH2) Primary screen (AID 2061308).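 Also: plate controls were vehicle for no effect and reference inhibitor for full effect; nearly all actives have a fitted effect of over 55% in size.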
Assay [3] deals with Retinaldehyde dehydrogenase 3 (Homo sapiens) (UniProt P47895). As to the kind of experiment: qHTS for Inhibitors of the Aldehyde Dehydrogenase Family (ALDH1A3) Primary screen (AID 2061315).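 Also: plate controls were DMSO vehicle for no effect and reference inhibitor for full effect.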
A short description of assay [4]: BET inhibitor-based combinations targeting novel dependencies in MECOM-rearranged (r) AML: HNT-34 cell line (AID 2202234). Also: nearly all actives have a fitted effect of over 35% in size. Also: potency is read from the fitted curve at half-maximal effect. The gist of the method:
(§1)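 Each compound is tested in an 11-point concentration series against 500 seeded cells/well for 48 hr. The luminescent viability signal is normalized to DMSO and blank wells, then reduced to AUC and a cell-line-centred Z-AUC.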

A short description of assay [5]: BET inhibitor-based combinations targeting novel dependencies in MECOM-rearranged (r) AML: UCSD-AML1 cell line (AID 2202235). Also: nearly all actives have a fitted effect of over 40% in size. Also: potency is read from the fitted curve at half-maximal effect. In a few lines: as §1
A short description of assay [6]: BET inhibitor-based combinations targeting novel dependencies in MECOM-rearranged (r) AML: AML-191 cell line (AID 2202236; also: nearly all actives have a fitted effect of over 35% in size; also: potency is read from the fitted curve at half-maximal effect). The gist of the method:
(§2)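 A 48 hr incubation preceded viability reading by CellTiter-Glo, with 15 min room-temperature development. Dose series had 11 points; normalization used DMSO and empty wells; AUC was computed and mean-centered per line as Z-AUC.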

Assay [7] is described as follows: BET inhibitor-based combinations targeting novel dependencies in MECOM-rearranged (r) AML: MV-4-11 cell line (AID 2202233). Also: nearly all actives have a fitted effect of over 45% in size. Also: potency is read from the fitted curve at half-maximal effect. In a few lines:
as §1

A short description of assay [8]: BET inhibitor-based combinations targeting novel dependencies in MECOM-rearranged (r) AML: AML-194 cell line (AID 2202237; also: nearly all actives have a fitted effect of over 40% in size; also: potency is read from the fitted curve at half-maximal effect). In a few lines:
as §2

Several values for one entry are separate records, joined by “and”; a condition that tells them apart may be missing. Identical values can stand only once. Results filed as inconclusive are left out. Values without a mark were called inactive. Activity calls are given as the source filed them. Calls follow the shape of the dose curve; as a rule, active = well fitted curve in the direction sought with a large enough effect; inconclusive = small, poorly fitted or top-dose-only effect, or another doubt; inactive = no such curve, though single readings can be large; an effect the other way counts as inactive or inconclusive.

Chain of Cellular tumor antigen p53 (Homo sapiens) (P04637 whole entry, looked up): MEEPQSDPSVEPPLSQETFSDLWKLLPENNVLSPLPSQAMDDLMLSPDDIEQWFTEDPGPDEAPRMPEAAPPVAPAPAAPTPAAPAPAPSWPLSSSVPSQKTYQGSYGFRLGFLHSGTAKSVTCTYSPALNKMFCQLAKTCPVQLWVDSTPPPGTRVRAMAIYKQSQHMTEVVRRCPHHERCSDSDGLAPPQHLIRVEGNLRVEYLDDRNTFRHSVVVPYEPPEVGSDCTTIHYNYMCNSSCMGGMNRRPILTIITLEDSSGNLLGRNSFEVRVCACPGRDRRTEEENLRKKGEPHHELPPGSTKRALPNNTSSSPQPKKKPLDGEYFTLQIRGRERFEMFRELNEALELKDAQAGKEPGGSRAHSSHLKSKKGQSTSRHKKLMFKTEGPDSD

With `Cc1ccc(NC(=O)Nc2cc(C(F)(F)F)ccc2F)cc1Nc1ccc2c(c1)NC(=O)/C2=C\c1ccc[nH]1`, the activation in assay [1] was -0.477%. Further, the Potency entry in assay [2], in assay [3] and in assay [5] was “inactive” in each case. Also, the figures for the Potency in assay [4] and in assay [6] were 26.3 µM (active) and 20.9 µM (active), respectively.

Take `N#CC[C@H](C1CCCC1)n1cc(-c2ncnc3[nH]ccc23)cn1`: the activation in assay [1] was 7.18% and -12.3%. Also, the Potency entry in assay [2] and in assay [3] was “inactive” throughout. In assay [6], the Potency is 5.9 µM (active).

As for `CC1c2ccccc2CN1NC(=O)c1ccc(Cl)c(S(N)(=O)=O)c1` (stereo unspecified), the activation in assay [1] was 6.69%. Moreover, the Potency result in assay [2], in assay [3], in assay [7], in assay [5] and in assay [8] was “inactive” in each case.

As to `C[C@@H](N)c1ccc(C(=O)Nc2ccnc3[nH]ccc23)cc1`, in assay [1], the activation is 21.5%. Moreover, the Potency result in assay [2] and in assay [3] was “inactive” in each case. The Potency in assay [7] is 3.72 µM (active); in assay [5] it was 18.6 µM (active); in assay [6], 16.6 µM (active); in assay [8], 14.8 µM (active).

For `CC(C)(CNC(=O)c1cccc(-c2noc(C(F)(F)F)n2)c1)c1coc(-c2ccccc2)n1`, in assay [1], the activation was -0.477%. Further, the Potency result in assay [2], in assay [3] and in assay [5] was “inactive” in each case. Moreover, the Potency was 23.5 µM (active) in assay [7] and 11.8 µM (active) in assay [6].

With `Cc1ccc(S(=O)(=O)Nc2cc(Cl)ccc2C(=O)Nc2nc(-c3ccccc3)cs2)cc1`, in assay [1], the activation is 7.51%. Also, the Potency entry in assay [2] and in assay [3] was “inactive” in each case. Also, the Potency in assay [8] was 7.42 µM (active).

For the compound `Nc1ccn([C@@H]2C(F)=C(CO)[C@@H](O)[C@H]2O)c(=O)n1`, the activation in assay [1] is 0.893% and -30.2%. Further, the Potency result in assay [2] and in assay [3] was “inactive” each time. For the same compound, the Potency in assay [5] is 0.662 µM (active).

Consider `CN(C)C(=O)c1cc2cnc(Nc3ccc(N4CCNCC4)cn3)nc2n1C1CCCC1`, for which, in assay [1], the activation is 15.2%. The Potency entry in assay [2], in assay [3], in assay [4], in assay [5], in assay [6] and in assay [8] was “inactive” each time.

`Nc1ncnc2c1c(-c1cccc(OCc3ccccc3)c1)cn2C1CC(CN2CCCC2)C1` (stereo unspecified): the activation in assay [1] is 31.8%. Also, the Potency result in assay [2] and in assay [3] was “inactive” throughout. Further, the Potency in assay [7] was 2.63 µM (active); in assay [6], 20.9 µM (active).

On to `CC(O)c1cc(C(=O)N[C@@H](C)Cn2ccc(-c3ccc(C#N)c(Cl)c3)n2)n[nH]1` (stereo partly specified), for which the activation in assay [1] is 1%. For the same compound, the Potency result in assay [2], in assay [3], in assay [7], in assay [5] and in assay [8] was “inactive” in each case. Further, the Potency in assay [6] is 16.6 µM (active).

Turning to `NC1CCC(N[C@@H]2C[C@H]2c2ccccc2)CC1` (stereo partly specified), the activation in assay [1] is 3.67% and 27.6%. The Potency result in assay [2], in assay [3], in assay [6] and in assay [8] was “inactive” in each case. Also, the Potency in assay [5] is 0.0019 µM (active).

Take `O=C(CC12CC3CC(CC(C3)C1)C2)Nc1cccc2nc(NCCNCCO)ccc12`: in assay [1], the activation was 11.8% and 6.68%. Also, the Potency entry in assay [2], in assay [3] and in assay [6] was “inactive” in each case.

With `NS(=O)(=O)c1ccc(Nc2nc(OCC3CCCCC3)c3[nH]cnc3n2)cc1`, in assay [1], the activation is -24.8%. The Potency result in assay [2] and in assay [3] was “inactive” each time. Besides, the Potency in assay [7] is 3.32 µM (active); in assay [5], 10.5 µM (active).

Take `CN(C)CCCNC(=O)c1ccc(-c2cc(O)c3ncccc3c2)cc1`: the activation in assay [1] is -8.46% and -17.9%. Besides, the Potency entry in assay [2] and in assay [3] was “inactive” throughout. Besides, the Potency in assay [5] is 18.6 µM (active).

As for `CCC(=O)N1CCN(c2ccc(-n3c(=O)ccc4cnc5ccc(-c6cnc7ccccc7c6)cc5c43)cc2C(F)(F)F)CC1`, in assay [1], the activation is 41.3%. Moreover, the activity change, negative = inhibition in assay [2] was -6.8% [at 11.2 µM]; in assay [3], 3.25% [at 11.2 µM]. Further, the Potency in assay [5] is 0.0091 µM (active).

For the compound `CS(=O)(=O)c1ccc(-c2cnc(N)c(C(=O)Nc3ccccc3)n2)cc1`, in assay [1], the activation was -13%. Also, the Potency entry in assay [2] and in assay [3] was “inactive” throughout. Moreover, the results for the Potency in assay [7] and in assay [6] were 7.42 µM (active) and 4.68 µM (active), respectively.

Take `COc1cc(N2CCC(N3CCN(C)CC3)CC2)ccc1Nc1ncnc(Nc2ccccc2S(=O)(=O)C(C)C)n1`: the Potency in assay [1] was 24.3 µM (active) and 26.9 µM (active); in assay [4], 9.34 µM (active); in assay [6], 18.6 µM (active); in assay [8] it was 10.5 µM (active). The Potency result in assay [2] and in assay [3] was “inactive” in each case.

Turning to `COc1c(Cl)cc2c([nH]c3cnccc32)c1NC(=O)c1cccnc1C`, the activation in assay [1] is 16.3%. Also, the Potency result in assay [2] and in assay [3] was “inactive” in each case. Moreover, the Potency was 20.9 µM (active) in assay [6] and 23.5 µM (active) in assay [8].

Take `O=c1[nH]nc(OCCCc2ccc(Cl)cc2)c(NCc2cccnc2)c1Br`: in assay [1], the activation is -4.06% and -19.1%. Besides, the Potency result in assay [2] and in assay [3] was “inactive” each time. In assay [8], the Potency was 20.9 µM (active).

Turning to `CC(C)Nc1cc(C(F)(F)F)cc2nc(NC(=O)c3cccnc3)nn12`, in assay [1], the activation was -46.7% and -1.43%. For the same compound, the Potency result in assay [2], in assay [3], in assay [7], in assay [6] and in assay [8] was “inactive” throughout.

Regarding `N#Cc1cccc(-c2c[nH]c3ncnc(N4CCOCC4)c23)c1`, in assay [1], the activation was -5.36%. The Potency entry in assay [2], in assay [3], in assay [5] and in assay [8] was “inactive” each time. Also, the Potency in assay [6] is 18.6 µM (active).
